G9a inh = qHTS Assay for Inhibitors of Histone Lysine Methyltransferase G9a; Histone-lysine N-methyltransferase EHMT2 (Homo sapiens), Q96KQ7; G9a H3K9 monomethylation, AlphaScreen, 2 h; Potency, µM (titrated, usually from 102 µM), inactives show at the highest dose activity, negative = inhibition, actives largely listed as inhibitors; 8.8% of 350,000 active; AID 504332, 2011; further: on the % scale 0 is the no-effect control and ±100 the full control effect; nearly all actives have a fitted effect of over 75% in size
Target sequence (Q96KQ7 913-1193 limits assumed): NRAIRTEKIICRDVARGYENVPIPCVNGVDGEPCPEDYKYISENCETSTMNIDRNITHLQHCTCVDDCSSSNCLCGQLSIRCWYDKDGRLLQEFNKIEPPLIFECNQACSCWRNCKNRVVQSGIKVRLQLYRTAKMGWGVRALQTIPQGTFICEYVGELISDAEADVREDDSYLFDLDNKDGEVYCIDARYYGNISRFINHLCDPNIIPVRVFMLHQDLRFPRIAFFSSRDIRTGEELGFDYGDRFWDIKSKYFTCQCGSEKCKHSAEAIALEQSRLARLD
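G9a (20 nM) preincubated 15 min RT with compounds, then 500 nM biotinylated H3K9 peptide and 20 uM SAM added; 2 h RT reaction. Monomethyl-H3K9 product detected by AlphaScreen with anti-H3K9me1 antibody, streptavidin donor and anti-rabbit IgG acceptor beads.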
JMJD2A Tudor = qHTS Assay for Inhibitors of JMJD2A-Tudor Domain. Lysine-specific demethylase 4A (Homo sapiens), O75164. 4.4% of 390,000 active. AlphaScreen JMJD2A-Tudor / H3K4me3 peptide binding. Potency, µM (titrated, usually from 114 µM), inactives show at the top dose activity change, negative = inhibition, most hits filed as inhibitors; further: on the % scale 0 is the no-effect control and ±100 the full control effect; nearly all actives have a fitted effect of over 50% in size
L3MBTL1 block = qHTS Assay for the Inhibitors of L3MBTL1; 0.66% of 230,000 active; Potency, µM (series often up to 57.1 µM), without a hit: at the top dose activity, negative = inhibition, most hits filed as inhibitors; AlphaScreen L3MBTL1–H3K9me1 peptide binding; AID 485360, 2010; Lethal(3)malignant brain tumor-like protein 1 (Homo sapiens), Q9Y468; further: on the % scale 0 is the no-effect control and ±100 the full control effect; nearly all actives have a fitted effect of over 60% in size
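L3MBTL1 50 nM + b-AHA-H3(1-15)K9me1 75 nM, 30 min RT; compound added, 30 min RT; streptavidin donor/Ni-chelate acceptor beads 10 ug/mL each final, 30 min RT dark; AlphaScreen read.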
BAZ2B block = qHTS Assay for Inhibitors of BAZ2B; Bromodomain adjacent to zinc finger domain protein 2B (Homo sapiens), Q9UIF8; AlphaScreen BAZ2B-H3K14Ac peptide displacement; Potency, µM (doses to about 114 µM), for inactives: at the highest dose activity change, negative = inhibition, most hits filed as inhibitors; 4.4% of 360,000 active; AID 504333, 2011; further: on the % scale 0 is the no-effect control and ±100 the full control effect; nearly all actives have a fitted effect of over 60% in size
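Multi-concentration screen (max 110 uM) measuring displacement of acetylated histone H3 peptide from BAZ2B by AlphaScreen, using 50 nM protein, 50 nM peptide and 10 ug/mL streptavidin donor plus Ni-chelate acceptor beads.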
HP1b binding inh = HTS for Inhibitors of HP1-beta Chromodomain Interactions with Methylated Histone Tails; AlphaScreen HP1-beta / biotin-H3K9me3 peptide binding; AID 540317, 2011; 0.56% of 390,000 active; Chromobox protein homolog 1 (Homo sapiens), P83916; Potency, µM (top dose mostly 114 µM), for inactives: at the highest dose activity change, negative = inhibition, most hits filed as inhibitors; further: nearly all actives have a fitted effect of over 70% in size
Target sequence (P83916 whole entry, looked up): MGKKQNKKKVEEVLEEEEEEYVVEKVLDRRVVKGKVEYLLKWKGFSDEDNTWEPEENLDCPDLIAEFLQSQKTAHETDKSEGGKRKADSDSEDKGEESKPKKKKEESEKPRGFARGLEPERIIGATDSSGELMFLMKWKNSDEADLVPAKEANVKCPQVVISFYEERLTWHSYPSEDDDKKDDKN
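Compound inhibition of the preformed complex between 50 nM HP1-beta and 50 nM biotinylated H3K9me3 peptide was read by AlphaScreen. Buffer was PBS pH 7.4 with 0.01% Tween-20. Incubations ran 30 min at room temperature, with 10 ug/mL donor/acceptor beads.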
* hit, by the source's call; u = inconclusive; x = not tested or not shown; ! = a repeat was not active; [ ] = dose if it differs, or a comment. Hits are enriched below; roughly 11% of the tested compounds scored in any of these assays. The call rests on the fitted dose curve; in most records, active means well fitted inhibition curve with a large enough effect; inconclusive means small, poorly fitted or top-dose-only effect; inactive means no such curve, though single readings can be large or run the other way. Potency means the concentration at half of the fitted maximal effect.

SMILES	G9a inh	JMJD2A Tudor	L3MBTL1 block	BAZ2B block	HP1b binding inh
Cc1c(C(=O)OC(C)C(=O)N(C)Cc2ccccc2)oc2ccccc12 (stereo not given)	x	-3%	10%	x	56%
O=C1CC(=O)Nc2cc(S(=O)(=O)N3CCN(c4ccc([N+](=O)[O-])cc4)CC3)ccc2N1	13µM*	29%	x	50µM*	44%
CCC(C)(C)n1nnnc1C(c1cc2cccc(C)c2[nH]c1=O)N1CCCC1 (stereo not given)	11µM*	-31%	-5%	-28%	12%
Cc1cccc(NC(=O)CSc2nc(-c3cccs3)nc3cc(=O)[nH]n23)c1	-38%[59 µM]	u	x	79µM*	u
COc1ccc(NC(=S)NC2CCCCC2)c(OC)c1	50µM*	-30%	-12%	u	u
COc1ccc(C2C=C(Nc3ccccc3)C(=O)N2c2ccccc2)cc1OC (stereo not given)	8.9µM*	-23%	-5%	-38%	7%
CCOc1ccc(C(=O)Nc2cc(-c3ccccc3)no2)cc1	-3%[59 µM]	-21%	x	-1%	29%
Cc1ccc(S(=O)(=O)N2CCCC2)cc1C(=O)NCCN1CCOCC1	79µM*	-7%	x	u	28%
Cc1cc(-c2onc3ccc(Cl)cc23)ccc1O	40µM*	21%	x	-2%	45%
Cc1nn(Cc2ccccc2)c2c1C(c1ccncc1)C(C#N)=C(N)O2 (stereo not given)	u	-10%	-6%	17%	36%
CC(/C=C1\SC(=S)N(NC(=O)c2ccncc2)C1=O)=C\c1ccccc1	u	u	-20%	u	-14%
CCOc1ccc(-c2nonc2NC(=O)c2oc3c(C)c(C)ccc3c2C)cc1OCC	9%[59 µM]	-19%	x	1%	14%
CC(C)c1ccccc1NC(=O)CNCCOc1ccccc1F	21%	28µM*	x	50µM*	u
CCCOc1ccc(N2C(=O)CC(SCC(N)C(=O)OCC)C2=O)cc1 (stereo not given)	71µM*	-9%	7%	-3%	41%
Cc1csc(NC(=O)/C=C/c2ccco2)n1	20µM*	-22%	-14%	-38%	10%
COC(=O)c1sc(-c2ccc(C(C)(C)C)cc2)cc1NC(=O)c1ccccc1C(=O)O	-50%	-26%	x	79µM*	54%
O=C(O)c1ccc(CSc2nnc(COc3ccccc3)o2)cc1	45µM*	-12%	x	7%	3%
COc1ccc(OCC(=O)Nc2nc3c(s2)CCCC3)cc1	50µM*	u	x	u	-4%
C/C=C/COC(=O)c1[nH]c2c(c1C)C(=O)CC(c1ccc(N(C)C)cc1)C2 (stereo not given)	35µM*	89µM*	-13%	u	-12%
Cc1cccc(Cc2cnc(NC(=O)CN3C(=O)/C(=C/c4ccccc4)SC3=S)s2)c1	40µM*	-31%	x	u	u
Cc1cccc(CSc2nnc(-c3ccccn3)n2N)c1	14µM*	50µM*	-25%	35µM*	25%
CCN1CCN(Cc2ccc(NC(=O)Nc3ccc(SC)cc3)cc2)CC1	u	u	-5%	u	-34%
CCNc1cc2n(c(=O)n1)CCc1cc(OC)c(OC)cc1-2	3%	-17%	3%	-2%	14%
COCCCn1c(=O)/c(=C/c2ccccc2OC(F)F)s/c1=C(\C#N)C(=O)NCCOC	x	-17%	x	x	5%
Nc1ccc(C(=O)Nc2nc3ccccc3s2)cc1	-10%[59 µM]	-20%	-1%	-4%	29%
SMILES	G9a inh	JMJD2A Tudor	L3MBTL1 block	BAZ2B block	HP1b binding inh
CC(C)Oc1ccccc1C1C=C(C(=O)O)Nc2ncnn21 (stereo not given)	14µM*	-26%	x	u	4%
C=CCOc1ccc(C(=O)O)cc1Cl	x	-16%	16%	4%	54%
Nc1ccc2oc(Cc3ccc(Cl)cc3)nc2c1	13µM*	u	x	-37%	-19%
COc1cc(C(=O)NS(=O)(=O)c2ccccc2C)ccc1Cc1cn(C)c2ccc(NC(=O)OC3CCCC3)cc12	u	x	x	50µM*	x
CN(C)C(=S)Nc1ccc(N2CCOCC2)cc1	x	-4%	5%	-1%	47%
CCC(C(=O)Nc1ccc(C(=O)OC)cc1)n1nc(-c2ccc(C)cc2)c2c(c1=O)CCCC2 (stereo not given)	2%[59 µM]	-22%	x	8%	53%
CCCCn1c(N)c(N(CCOC)C(=O)c2ccc(N3C(=O)CCC3=O)cc2)c(=O)[nH]c1=O	10%[0.501 µM]	-5%	4%	-3%	32%
CC/C(C)=N/Nc1nc2c(c(=O)[nH]c(=O)n2C)n1Cc1ccccc1	-9%[2.33 µM]	u	x	u	u
O=C(N=Nc1c(O)[nH]c2ccccc12)c1cc(-c2cccs2)[nH]n1	x	-31%	x	50µM*	13%
Cc1ccc(-c2noc(-c3ccccc3NC(=O)C3CC(=O)N(c4cccc(C)c4)C3)n2)cc1 (stereo not given)	0%[59 µM]	-18%	x	-5%	29%
COc1cc(OC)c(NC(=O)NC(C)c2c(-n3cccc3)sc(C)c2C)cc1Cl (stereo not given)	-35%[59 µM]	-32%	x	-18%	u
CCc1nnc(N/N=C/c2ccccc2Cl)n1N	22%[0.501 µM]	89µM*	-7%	u	16%
O=C(O)CCN1CCN(S(=O)(=O)c2ccc3ccccc3c2)CC1	-8%	-7%	x	-14%	41%
CCOC(=O)c1c(C)[nH]c(C)c1C(=O)CSc1nnc(-c2ccco2)n1Cc1ccccc1	u	-23%	x	u	-4%
O=C1Nc2ccccc2C12OCC(COc1ccc(Cl)cc1)O2 (stereo not given)	-7%[12.7 µM]	79µM*	x	10%	-18%
COc1ccc(/C=C2\SC(=S)N(C(Cc3ccccc3)C(=O)O)C2=O)cc1 (stereo not given)	25µM*	u	u	40µM*	u
C/C(N)=C(/C#N)C(=O)COC(=O)CNS(=O)(=O)c1c(F)cccc1F	-17%	-14%	3%	-17%	17%
O=C(NCc1ccccc1)C(=O)Nc1nccs1	13µM*	u	27%	-15%	32%
O=C(NCCc1ccc(Cl)cc1)c1nnc(Cc2ccc(Cl)cc2Cl)o1	6%[59 µM]	-14%	x	-2%	6%
